Bioassay records: PubChem BioAssay, several laboratories
esBAF inh – blocks esBAF chromatin remodeling in mouse ES cells; Bmi1-luciferase knock-in reporter, 24 h; 100% = twice the neutral-well signal; reporter increase, % at 12.5 µM; 350,000 compounds, 2% hits; in the data active = activation above about 40%; inconclusive = no clear call, values can overlap the other calls;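 note: a rise in the Bmi1 reporter signal indicates esBAF inhibition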
Wnt act – Wnt/beta-catenin pathway activation; Wnt/beta-catenin reporter cell assay, activator, plate reader; activation, % at 9.35 µM; 300,000 compounds, 1.2% hits; AID 743398; in the data active = activation above about 30%, passing the limit was not always enough; inconclusive = no clear call, values can overlap the other calls
HSF1 inhib – HSF1 inhibition; NIH3T3-HGL HSE-luciferase, MG132-induced, luminescence 8 h; active compounds read low; activity change, negative = inhibition, % at 7.5 µM (by protocol); 300,000 compounds, 0.77% hits;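 active = more than half of replicate wells show activity change below -50%, luminescence cut by over half; inconclusive = some wells, but at most half, below -50%; inactive = no replicate well below -50%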;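 note: luciferase reports HSF-1 transcriptional activity via heat shock element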
HSF-1 act – increases HSF-1 driven luciferase reporter signal. activation, % at 9 µM. AID 504408. NIH3T3-HGL HSF-1 luciferase reporter, MG132, 8 h; 100% = twice DMSO control signal. 300,000 compounds, 1.7% hits;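 active = mean replicate activation of at least 50% with a set share of replicates each reaching 50%; inconclusive = only one of those two conditions met; inactive = mean below 50% and too few replicates reaching it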
SMARCA2 activ – SMARCA2 function activation, primary screen; activation, % at 9.1 µM; 370,000 compounds, 1% hits; MG213 cells, MMTV-luciferase reporter, dexamethasone, overnight; AID 652017; in the data active = activation above about 7.8%
MITF TRPM1 HTS – increases MITF-driven TRPM1 promoter luciferase signal; SK-MEL-5 TRPM1-promoter luciferase, 24 h; % of positive control, neutral wells = 0; activation, % at 12.5 µM; 300,000 compounds, 0.75% hits;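 active = mean activation of at least 80% with every replicate also reaching 80%; inconclusive = mean reaches 80% but some replicate falls short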
Each line names hits and unclear results; the compound was inactive in the other large screens. Shown are actives, neighbours in structure and some others; about 4.3% of the full set was active somewhere.

CN(C(=O)c1cc2c(s1)-c1ccccc1S(=O)(=O)C2)c1ccccc1	esBAF inh 109.9
CCc1ccc(NC(=O)Nc2ccc3c(c2)CCC3)cc1	esBAF inh 52.7
Cc1cc2nn(-c3cccc4ccccc34)nc2cc1N	none (no result: Wnt act)
CCOc1ccccc1Nc1nnc(SCc2nnc(-c3cc(OC)c(OC)c(OC)c3)o2)s1	HSF1 inhib -74 (no result: esBAF inh)
Clc1ccc(-c2nnc(-c3ccccc3)c(-c3ccccc3)n2)cc1	none (no result: MITF TRPM1 HTS)
Cc1ccccc1Nc1nnc(SCC2CCCCO2)s1 (stereo not given)	Wnt act 50, HSF-1 act inconclusive
C[C@@H]1CCCCO[C@H](CN(C)C(=O)c2ccncc2)[C@H](C)CN([C@H](C)CO)C(=O)c2cc(NC(=O)c3ccncc3)ccc2O1	none (no result: Wnt act, HSF1 inhib, HSF-1 act, SMARCA2 activ, MITF TRPM1 HTS)
Cc1ccc(NC(=O)C2C3/C=C\CCCCC32)cc1 (stereo not given)	MITF TRPM1 HTS 93.6 (no result: esBAF inh)
COc1ccc(NC(=O)NS(=O)(=O)c2ccc(C)cc2)cc1OC	Wnt act 32 (no result: HSF1 inhib, HSF-1 act)
CC(=N)c1c(O)c2ccccc2oc1=O	none (no result: esBAF inh)
COc1ccc(S(=O)(=O)N(C)C[C@@H]2Oc3ccc(NC(=O)Nc4ccc5c(c4)OCO5)cc3CC(=O)N([C@H](C)CO)C[C@@H]2C)cc1	none (no result: Wnt act, HSF1 inhib, HSF-1 act, SMARCA2 activ, MITF TRPM1 HTS)
O=C(OCc1ccccc1F)c1ccc2c(c1)-c1ccccc1C2=O	esBAF inh 44, MITF TRPM1 HTS inconclusive (no result: SMARCA2 activ)
C[C@H]1CN([C@@H](C)CO)C(=O)CCCn2cc(nn2)CO[C@@H]1CN(C)Cc1cccc(C(F)(F)F)c1	none (no result: Wnt act, HSF1 inhib, HSF-1 act, SMARCA2 activ, MITF TRPM1 HTS)
O=C(c1cc(-c2cccc(Cl)c2)on1)N1CCN(c2ccccc2)CC1	none
COc1ccc(/C=N/N=C2/SCC(=O)N2Cc2ccccc2)cc1	Wnt act 56, HSF-1 act 66 (no result: esBAF inh, MITF TRPM1 HTS)
CC(C)(C)C(=O)Cn1ncc(N2CCCC2)c(Br)c1=O	MITF TRPM1 HTS inconclusive
O=[N+]([O-])c1ccc(Sc2ccncn2)c([N+](=O)[O-])c1	none (no result: esBAF inh, HSF1 inhib, HSF-1 act, MITF TRPM1 HTS)
CNC[C@H]1Oc2ccc(NC(=O)CCN3CCOCC3)cc2CC(=O)N([C@@H](C)CO)C[C@@H]1C	none (no result: Wnt act, HSF1 inhib, HSF-1 act, SMARCA2 activ, MITF TRPM1 HTS)
Cc1ccnc(NC(=O)c2ccc(Cl)s2)c1	esBAF inh 61, MITF TRPM1 HTS 87 (no result: Wnt act, SMARCA2 activ)
O=S(=O)(N[C@H]1CC[C@@H](CCn2cc(-c3cccnc3)nn2)O[C@@H]1CO)c1ccccc1	none (no result: Wnt act, HSF1 inhib, HSF-1 act, SMARCA2 activ, MITF TRPM1 HTS)
Cc1ccc(-c2[nH]n3c(=O)c4c(nc3c2C)CCCC4)cc1	esBAF inh 53.4 (no result: Wnt act, MITF TRPM1 HTS)
COc1ccc(CNC(=O)C[C@H]2C[C@@H]3c4cc(NC(=O)CC5CC5)ccc4O[C@@H]3[C@@H](CO)O2)cc1	none (no result: Wnt act, HSF1 inhib, HSF-1 act, SMARCA2 activ, MITF TRPM1 HTS)
c1ccc2sc(-c3ccc4c(c3)OCO4)nc2c1	none (no result: Wnt act, HSF1 inhib, HSF-1 act, SMARCA2 activ)
O=C(NC1CCCCC1)N[C@@H]1CC[C@@H](CCNS(=O)(=O)c2ccccc2)O[C@@H]1CO	none (no result: Wnt act, HSF1 inhib, HSF-1 act, SMARCA2 activ, MITF TRPM1 HTS)
CC(=O)c1c(C)[nH]c(C(=O)OCC(=O)N2CCc3ccccc32)c1C	esBAF inh 54.5
COCc1cc(CN2CCN(CCCc3ccccc3)C(CCO)C2)ccc1OC (stereo not given)	none
Cc1cc(Br)cc(Cl)c1OCC(=O)N1CCN(C(=O)c2ccco2)CC1	Wnt act 59 (no result: HSF1 inhib, HSF-1 act)
COc1ccc(-n2cnc3cc(C(=O)N4CCOCC4)ccc32)cc1	esBAF inh 43
COCCNC(=O)C[C@H]1CC[C@@H]2[C@H](COc3ccc(NC(=O)Nc4ccccc4)cc3C(=O)N2C)O1	none (no result: Wnt act, HSF1 inhib, HSF-1 act, SMARCA2 activ, MITF TRPM1 HTS)
COC(=O)Cn1c(=O)c2c(nc3n2CC(C)CN3Cc2ccccc2)n(C)c1=O (stereo not given)	none (no result: esBAF inh)
CCOC(=O)c1ccc(N(CC(=O)NC2CCCCC2)C(=O)CNC(=O)c2ccco2)cc1	none
Cc1ccc(C2=NOC(=O)/C2=C\C=C\c2ccccc2)cc1	HSF-1 act 133.2
COC(=O)c1ccc(CN2C(=O)NC3(CCC(C)CC3)C2=O)cc1 (stereo not given)	esBAF inh 44
CN1CCN(C(=O)c2cc3ccccc3[nH]2)CC1	none
CC(C)COC(=O)c1ccc(NC(=O)C2C3CCC(C3)C2C(=O)O)cc1 (stereo not given)	esBAF inh 57.9
Cc1ccc(CNC(=O)CCC(=O)c2cccs2)cc1	none (no result: Wnt act)
COc1ccccc1Nc1nnc(SCc2nnc(-c3cc(OC)c(OC)c(OC)c3)o2)s1	none (no result: esBAF inh, Wnt act)
O=C(Oc1c(-c2ccccc2Cl)oc2ccccc2c1=O)c1ccc(Cl)cc1	HSF1 inhib -54.4 (no result: esBAF inh)
COCc1cc(CN2CCN(CCc3ccccc3)C(CCO)C2)ccc1OC (stereo not given)	HSF-1 act 190.3 (no result: MITF TRPM1 HTS)
CC(C)(C)NC(=O)C(c1ccncc1)N(Cc1ccc(F)cc1)C(=O)c1ccc(-c2ccccc2)[nH]1 (stereo not given)	HSF-1 act 87 (no result: esBAF inh)
